# Test results reported in PubChem BioAssay (NCI).
# Compounds without any hit were thinned out: in the full panel of roughly 83,000, 20% have a hit.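 Cells were grown in 96-well plates and exposed to the test compound at a single concentration for 48 hours; results are reported as percent growth, with values below 10 considered active.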 Values without a mark were called inactive. The source made the active and inactive calls.
# Test system: OVCAR-8 ovarian
# Assay: NCI-60 one-dose screen, 48 h (100 = growth as untreated, 0 = no growth, -100 = all killed)
# Conditions: 10 µM
row,Compound,growth
1,O=C(/C=C/c1ccc(Br)cc1)c1nc2ccccc2n1Cc1ccc(Br)cc1,-18% (active)
2,COC(=O)CCn1c(-c2ccc(-n3cc(-c4ccc(O[C@H]5O[C@@H]6OC7(C)CC[C@H]8[C@H](C)CC[C@@H]([C@H]5C)[C@@]68OO7)cc4)nn3)cc2)nc2ccccc21,9.58% (active)
3,CC1=C(C=O)C2=C(C)C3(CC3)[C@@](C)(O)C(=O)C2=C1,-25.3% (active)
4,N#C[Se]CC(=O)Nc1cccc(C(F)(F)F)c1,-49.9% (active)
5,CCC[Se]C(=O)c1ccc(C(=O)[Se]CCC)s1,-51.1% (active)
6,C[C@H]1[C@@H](CC(=O)N[C@@H](Cc2coc3ccccc23)B(O)O)O[C@@H]2OC3(C)CC[C@H]4[C@H](C)CC[C@@H]1[C@@]24OO3,-6.75% (active)
7,O=C(/C=C/c1ccco1)c1nc2ccccc2n1Cc1ccc(F)cc1,70.1%
8,COC(=O)C[C@](O)(CCC(C)C)C(=O)O[C@H]1C(OC)=C[C@@]23CCCN2CCc2cc4c(cc2[C@@H]13)OCO4,-38.8% (active)
9,C[C@H]1[C@H](OC(=O)CCC(=O)N(CCCc2cn(-c3ccc(C#N)cc3)nn2)CCNc2ccnc3cc(Cl)ccc23)O[C@@H]2OC3(C)CC[C@H]4[C@H](C)CC[C@@H]1[C@@]24OO3,22.3%

# Test system: OVCAR-5 ovarian
# Assay: as above
# Conditions: 10 µM
row,Compound,growth
1,COc1cc2cc(C(=O)N3C[C@@H](CCl)c4c3cc(OC(=O)N3CCN(C)[C@@H]5CSSC[C@H]53)c3ccccc43)[nH]c2c(OC)c1OC,-20.4% (active)
2,CC1=C(CCC=O)C2=C(C)C3(CC3)[C@@](C)(O)C(=O)C2=C1,-95.8% (active)
3,COC(=O)C[C@](O)(CCC(C)C)C(=O)O[C@@H]1C(OC)=C[C@]23CCCN2CCc2cc4c(cc2[C@H]13)OCO4,-35.9% (active)
4,O=C(/C=C/c1ccc(Cl)cc1)c1nc2ccccc2n1Cc1ccc(F)cc1,19.1%
5,CC[C@]12C=CCN3CC[C@@]4(c5ccc(OC)cc5N(C)[C@H]4[C@@](O)(C(=O)OC)[C@@H]1OC(=O)CCC[P+](C1CCCCC1)(C1CCCCC1)C1CCCCC1)[C@@H]32,11%
6,CC1=C2C(=C[C@@](C)(COP(=O)(Oc3ccccc3)Oc3ccccc3)[C@@H]2O)C(=O)[C@@](C)(O)C12CC2,-64.5% (active)
7,CC(=O)Oc1ccccc1C(=O)NC([Se])=NC1CCCCC1,-30.3% (active)
8,CCOP(=O)(CC(F)(F)C(F)(F)F)OCC,50.7%
9,CC(C)C[C@H](NC(=O)CNC(=O)C[C@H]1O[C@@H]2OC3(C)CC[C@H]4[C@H](C)CC[C@@H]([C@H]1C)[C@@]24OO3)B(O)O,-28.3% (active)
10,C[C@H]1[C@@H](Oc2ccc(-c3cn(-c4ccnc5cc(Cl)ccc45)nn3)cc2)O[C@@H]2OC3(C)CC[C@H]4[C@H](C)CC[C@@H]1[C@@]24OO3,19.2%
11,C[C@H]1[C@H](OC(=O)CCC(=O)N(CCCc2cn(-c3ccc([N+](=O)[O-])cc3)nn2)CCNc2ccnc3cc(Cl)ccc23)O[C@@H]2OC3(C)CC[C@H]4[C@H](C)CC[C@@H]1[C@@]24OO3,54.3%
12,COc1cc2cc(C(=O)N3C[C@@H](CCl)c4c3cc(OC(=O)N3CCN(C)[C@@H]5CSSC[C@@H]53)c3ccccc43)[nH]c2c(OC)c1OC,-6.69% (active)
13,COc1cc2cc(C(=O)N3C[C@@H](CCl)c4c3cc(OC(=O)N3CCN(C(=O)CCC(=O)N5CCN(C)CC5)[C@@H]5CSSC[C@@H]53)c3ccccc43)[nH]c2c(OC)c1OC,-35.6% (active)
14,COC(=O)c1ccc(-n2cc(CCCN(CCNc3ccnc4cc(Cl)ccc34)C(=O)CCC(=O)O[C@@H]3O[C@@H]4OC5(C)CC[C@H]6[C@H](C)CC[C@@H]([C@H]3C)[C@@]46OO5)nn2)cc1,49.2%
15,O=C([Se]C1C=CCCC1)c1ccc(C(=O)[Se]C2C=CCCC2)s1 (stereo not drawn),-89.2% (active)
16,O=C(/C=C/c1cccc(Br)c1)c1nc2ccccc2n1Cc1ccc(F)cc1,53.7%
17,CC[C@]12C=CCN3CC[C@@]4(c5ccc(OC)cc5N(C)[C@H]4[C@@](O)(C(=O)OC)[C@@H]1OC(=O)CCC[P+](c1ccc(C)cc1)(c1ccc(C)cc1)c1ccc(C)cc1)[C@@H]32,-95.9% (active)
18,O=C(NC([Se])=NC1CCCCC1)c1ccccc1,62.2%
19,O=C(/C=C/c1ccc(F)cc1)c1nc2ccccc2n1Cc1ccc(F)cc1,-7.92% (active)
20,O=C(/C=C/c1ccccc1)c1nc2ccccc2n1Cc1ccc(Br)cc1,-62.3% (active)

row,Compound,growth
1,C=CC[Se]C(=O)c1cncc(C(=O)[Se]CC=C)c1,-86.6% (active)
2,COc1ccc(OC)c(/C=C/C(=O)c2nc3ccccc3n2Cc2ccc(F)cc2)c1,-43% (active)
3,O=C(/C=C/c1ccc(F)cc1)c1nc2ccccc2n1Cc1ccc(Br)cc1,-55.1% (active)
4,CC[C@]12C=CCN3CC[C@@]4(c5ccc(OC)cc5N(C)[C@H]4[C@@](O)(C(=O)OC)[C@@H]1OC(=O)CCCC[P+](c1ccc(C)cc1)(c1ccc(C)cc1)c1ccc(C)cc1)[C@@H]32,-96% (active)
5,CC(C)N=C([Se])NC(=O)c1cccs1,-22.6% (active)
6,CC1=C(CCC=NNC(N)=O)C2=C(C)C3(CC3)[C@@](C)(O)C(=O)C2=C1,-35.8% (active)
7,Cc1ccc2[nH]c(=S)n(-c3ccc(F)cc3)c(=O)c2c1,106%
8,C#CC[Se]C(=O)c1ccc2n[se]nc2c1,75.7%
9,CC1=C(COCCOC(=O)c2ccc(S(=O)(=O)F)cc2)C2=C(C)C3(CC3)[C@@](C)(O)C(=O)C2=C1,-43.7% (active)
10,CC12CCC3(CCC(=O)NCCCNc4ccnc5cc(Cl)ccc45)[C@@](C)(OO[C@]3(C)O1)O2,4.68% (active)
11,O=C(/C=C/c1ccc(Br)cc1)c1nc2ccccc2n1Cc1ccc(Br)cc1,-43.4% (active)
12,COC(=O)CCn1c(-c2ccc(-n3cc(-c4ccc(O[C@H]5O[C@@H]6OC7(C)CC[C@H]8[C@H](C)CC[C@@H]([C@H]5C)[C@@]68OO7)cc4)nn3)cc2)nc2ccccc21,36.6%
13,CC1=C(C=O)C2=C(C)C3(CC3)[C@@](C)(O)C(=O)C2=C1,36.7%
14,N#C[Se]CC(=O)Nc1cccc(C(F)(F)F)c1,-36.7% (active)
15,CCC[Se]C(=O)c1ccc(C(=O)[Se]CCC)s1,-35.6% (active)
16,C[C@H]1[C@@H](CC(=O)N[C@@H](Cc2coc3ccccc23)B(O)O)O[C@@H]2OC3(C)CC[C@H]4[C@H](C)CC[C@@H]1[C@@]24OO3,-57.1% (active)
17,O=C(/C=C/c1ccco1)c1nc2ccccc2n1Cc1ccc(F)cc1,89.4%
18,COC(=O)C[C@](O)(CCC(C)C)C(=O)O[C@H]1C(OC)=C[C@@]23CCCN2CCc2cc4c(cc2[C@@H]13)OCO4,-20.4% (active)
19,C[C@H]1[C@H](OC(=O)CCC(=O)N(CCCc2cn(-c3ccc(C#N)cc3)nn2)CCNc2ccnc3cc(Cl)ccc23)O[C@@H]2OC3(C)CC[C@H]4[C@H](C)CC[C@@H]1[C@@]24OO3,54.5%
